Substitutions are numbered along the chain they refer to. Over roughly 5,800 sequences, “enrichment r” has its median near 0.54; the highest 2% begin near 16. The sample holds the highest values, similar sequences and a random draw of the others, so the mix is not that of the screen.
B1: chr11:214995:215097:+|3pUTR|ENSG00000177963|unk|total|mutant (ssRNA)
RNA: GGGAGUUCUACAGUCCGACGAUCCCUCCUUCCUACUGGUUCCGACUACACUUACAACAAGGAAAAUGCCCCUCGUGUGACCACCGAUUGAGAUUUAUACCACAUACCACACACCGCCACAGAAACAUCAUCUUGAAAUAAAGACAACAGAGGAUUGAGCAUCA
B2: chr5:157162449:157163658:-|CDS|ENSG00000170613|control|control|control (ssRNA)
RNA: GGGAGUUCUACAGUCCGACGAUCGGUCACAUCACAUGACAGAGAGGUAGAUAUCGUGGCUAAGAUGGUGGAGAAGCAAAACAUAGAGGCCAAAGUGGAGAAAGCCCAGGGUGGCCAGGAGCUGGAGAUGAUCAGUGGCACUAUCAACAGAGGAUUGAGCAUCA
B3: chr1:234405902:234406099:-|CDS|ENSG00000059588|control|control|control (ssRNA)
RNA: GGGAGUUCUACAGUCCGACGAUCCCUUAUAGUUGUGCUGCAGUGGUGUUUCAAUCACAAUUUUAGUGUUCGACUGUAUGCUUUAGUUGCUCUUAAGAAACUCUGGACUGUGUGUAAAGUGUUAAGUGUUGAAGAAUUUGAUGCCAACAGAGGAUUGAGCAUCA
B4: chr6:136278143:136278257:-|CDS|ENSG00000029363|unk|total|mutant (ssRNA)
RNA: GGGAGUUCUACAGUCCGACGAUCACAUCCGGUGAUAUUUGGCCUGGCCUUUCAGCUUAUGAUAACCGUCCCCGAUCACCCCACCGUCCUUCACCUAUUGCUACACCACCCCGUCAGAGUUCAUCUUGCUCUGAUGCUCCCAUGCAACAGAGGAUUGAGCAUCA
B5: chr1:15430058:15430159:+|3pUTR|ENSG00000142634|msi1|FALSE|unique (ssRNA)
RNA: GGGAGUUCUACAGUCCGACGAUCCCUGGAAGCUACGCGGACUUGCAGAGGUUUUAUUUUUUGGCCUUAGAAUCUGCAGAAAUUAGGAGGCACCGAGCCCAGCGCAGCAGCCUCGGACCCGGAUUGCGUUUGCCUUAGCGGAUACAACAGAGGAUUGAGCAUCA
B6: ENSG00000070961:be:win_4001|3pUTR|ENSG00000070961|bound_else_gene|NA|bound_elsewhere_windowed (ssRNA)
RNA: GGGAGUUCUACAGUCCGACGAUCAGUAAAACUGGGCAAGACAAAGAGCCCUGGAUCGUUGAAUUGAUAGUUUAAUUUCUGCUGUUGGCUGUUAAUAAUUUGGAUUAUUUAUGUUUAUAAAUGAUACAGAUCUGUUUACAAGGUCAACAGAGGAUUGAGCAUCA
B7: ENSG00000005810:stop:overlap|stop_codon|ENSG00000005810|stop_codon|NA|stop_codon (ssRNA)
RNA: GGGAGUUCUACAGUCCGACGAUCCACCCACUGGGGAAGAGUUUGCUCUGGGAUGUGGAGUGUGCAGAAAUGCCCACACUUUUUAGAACACGCAGAUCCUUUGUCUACAGAGAGAAAAAUUGCCUUCAUCCCCCAAGAGGAUGCCAACAGAGGAUUGAGCAUCA
B8: chr2:105361111:105361195:-|3pUTR|ENSG00000115641|msi1_unk|total|mutant (ssRNA)
RNA: GGGAGUUCUACAGUCCGACGAUCCUUUCUCACCCAGGCAAUCUUGCCUUCUGGUUUCUUCCAGCCACAUUGAGACUUUCUUCCCGUGCUUUUCAGUGAUACUCACGUUUGCUUAAACCCUUCCGUGCUUUGUGACCGUUCAGUCAACAGAGGAUUGAGCAUCA
B9: chrX:85861749:85861850:-|3pUTR|ENSG00000188419|msi1|FALSE|unique (ssRNA)
RNA: GGGAGUUCUACAGUCCGACGAUCCUAAUUUAAAAUUUCAGAAAAUGCUAUUAAAGAAUUUUGAUUCAAGUAUUUAAACUGUUUAGUUAUGCAUGCUUCUUAUUAACCGAAAAUGAUAAUACCAUUUAGUUUAGUGAUCAGUAUCAACAGAGGAUUGAGCAUCA
B10: chr10:62094764:62094865:+|3pUTR|ENSG00000150347|msi1|FALSE|unique (ssRNA)
RNA: GGGAGUUCUACAGUCCGACGAUCGAUGAACUCCCCAACCCACUGUGCCCCUCCCGCAACACUACCAGUAGACUUUAGAACCAUAGUUAACUAAGUCUUUUACCUCUGAGAUACUUAAUUCUGGGAAAAUUGGUGACAAUUUUCCAACAGAGGAUUGAGCAUCA
B11: chr5:136976780:136976881:-|3pUTR|ENSG00000152377|msi1|total|mutant (ssRNA)
RNA: GGGAGUUCUACAGUCCGACGAUCCUUAAAUCCGCAUGUUCCAAUCCAGUCGGCAUUGCCUGAAUACAGCCGCAUCAUACCUACCGUUGGUCUCCGAUAAGAAAUGAACUACUUGAUACCGCAAAGUCCUUUGGCUUCGUAAAUCAACAGAGGAUUGAGCAUCA
B12: ENSG00000198589:be:win_9701|3pUTR|ENSG00000198589|bound_else_gene|NA|bound_elsewhere_windowed (ssRNA)
RNA: GGGAGUUCUACAGUCCGACGAUCCAAGGAUUUGGAAUGAACAAUUCAGUUUGACAGAAAAAGCUGAAUAAAAUGGCAUCUGUAAUUGAAUUGUUGGAAAUGCCUUUUUUGCUCCUAAAUUUUAAACAUCAUUAAUAAAAUAAUCAACAGAGGAUUGAGCAUCA
B13: chr8:9779869:9779970:+|3pUTR|ENSG00000173273|msi1|FALSE|unique (ssRNA)
RNA: GGGAGUUCUACAGUCCGACGAUCGGAAUUUCUAGCUUUUCAAGCAGCAUAAGUAGAAUCAACAUUAGGAUGUUUUCAUGAAAUAGCAUCCUUAUACUUCUUUGAGCUUGAUGUUAGUGGCUAGACUGAUUUCCCUUUGCUCUCCAACAGAGGAUUGAGCAUCA
B14: chrX:85861749:85861850:-|3pUTR|ENSG00000188419|msi1|total|mutant (ssRNA)
RNA: B9 RNA with U83C, A84C, U126C, A127C, U131C, A132C
B15: ENSG00000070961:be:win_4401|3pUTR|ENSG00000070961|bound_else_gene|NA|bound_elsewhere_windowed (ssRNA)
RNA: GGGAGUUCUACAGUCCGACGAUCGUUAUGACAUCUGUCCUAAUUAGUUUCUUAAAUACAUUUACUACUUAAUGGUUUUGAAGCAACUGUUUAAUUUUUAAAAUUUUUGAAAACUUGCUAAUAACCUUUUGUUCAGAAUUUAGUCAACAGAGGAUUGAGCAUCA
B16: ENSG00000013293:stop:overlap|stop_codon|ENSG00000013293|stop_codon|NA|stop_codon (ssRNA)
RNA: GGGAGUUCUACAGUCCGACGAUCAACACAAACAGAACUCAGAGGCCCUGAUUGCAAAUGAUGAGUUAGAUUACUCUCCAGAGUAGGAGAAACACACAAGUGGGUAGAAAUGGUGAUGACUGAUUUUCAGUAACUUAACCUGUGCAACAGAGGAUUGAGCAUCA
B17: chr11:62152232:62152344:+|3pUTR|ENSG00000149503|unk|total|mutant (ssRNA)
RNA: GGGAGUUCUACAGUCCGACGAUCUGCUCUGUAAACCGUUGUUUUAAUUCCGCUGAAUGUCCGCAUUUCCGUCUUUGGCAUUUCCGCGUUUGGGAGGCCGAUUAAUAAAGUAUAUUCCUUCAAGCCUGCUGUUGAUACCAUGAACAACAGAGGAUUGAGCAUCA
B18: chr5:136976780:136976881:-|3pUTR|ENSG00000152377|msi1|FALSE|unique (ssRNA)
RNA: B11 RNA with C31U, C32A, C69U, C70A, C83U, C84A, C93U, C94A, C118U, C119A
B19: chr11:62152232:62152344:+|3pUTR|ENSG00000149503|unk|FALSE|unique (ssRNA)
RNA: GGGAGUUCUACAGUCCGACGAUCUGCUCUGUAAAUAGUUGUUUUAAUUUAGCUGAAUGUUAGCAUUUUAGUCUUUGGCAUUUUAGCGUUUGGGAGGUAGAUUAAUAAAGUAUAUUCCUUCAAGCCUGCUGUUGAUACCAUGAACAACAGAGGAUUGAGCAUCA
B20: ENSG00000071054:stop:overlap|stop_codon|ENSG00000071054|stop_codon|NA|stop_codon (ssRNA)
RNA: GGGAGUUCUACAGUCCGACGAUCCUGGUGGCAGCAGUCAGGUUUAUUUCAUGACCUUAGGCAGGACUUCUCUUCUGAGCUGGUAGAAGCAGUGUGAUCCAGGGAUUACUGGCCUCCAGAGUCUUCAAGAUCCUGAGAACUUGGCAACAGAGGAUUGAGCAUCA

The binders below were run against MSI1 full-length (mouse, UniProt Q61474 1-362) (assay: nsRBNS (natural sequence RNA bind-n-seq); RBNS binding buffer (assumed for nsRBNS): 25 mM Tris pH 7.5, 150 mM KCl, 3 mM MgCl2, 0.01% Triton X-100, 500 ug/ml BSA, 20 U/ml SUPERase-In, 4 C; UNK is unkempt and MSI1 is Musashi-1; names of the RNAs are library labels; protein concentration not given here; high values mean tight binding).
Sequence of MSI1 full-length (Q61474 whole entry): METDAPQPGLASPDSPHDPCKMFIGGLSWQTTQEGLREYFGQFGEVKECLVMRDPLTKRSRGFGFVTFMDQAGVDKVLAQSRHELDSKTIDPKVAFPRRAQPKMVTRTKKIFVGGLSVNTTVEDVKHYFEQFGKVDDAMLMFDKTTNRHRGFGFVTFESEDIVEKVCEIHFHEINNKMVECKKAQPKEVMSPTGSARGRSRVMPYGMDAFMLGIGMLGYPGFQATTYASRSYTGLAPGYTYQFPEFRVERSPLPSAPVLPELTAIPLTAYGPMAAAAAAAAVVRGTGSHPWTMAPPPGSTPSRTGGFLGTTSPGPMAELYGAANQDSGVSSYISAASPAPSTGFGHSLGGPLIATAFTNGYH
With B1 the binding signal was 0.839 enrichment R. In the case of B2, the binding signal is reported as 0.709 enrichment R. Work on B3 yielded a binding signal of 0.964 enrichment R. B4 was tested, and the binding signal was 0.739 enrichment R. In the case of B5, the binding signal is reported as 0.989 enrichment R. B6 was tested, and the binding signal was 0.47 enrichment R. For B7, the binding signal was 0.439 enrichment R. In the case of B8, the binding signal is reported as 0.426 enrichment R. In the case of B9, the binding signal is reported as 54.6 enrichment R. B10 was tested, and the binding signal was 12.5 enrichment R. B11 showed a binding signal of 0.478 enrichment R. In the case of B12, the binding signal is reported as 0.605 enrichment R. Binder B13 has a binding signal of 0.275 enrichment R. Work on B14 yielded a binding signal of 0.789 enrichment R. For B15, the binding signal was 3.8 enrichment R. Binder B16 has a binding signal of 18.5 enrichment R. Binder B17 has a binding signal of 0.406 enrichment R. Work on B18 yielded a binding signal of 71.2 enrichment R. With B19 the binding signal was 70 enrichment R. B20 showed a binding signal of 0.605 enrichment R.

From paper PMC12136788
